Laboratory results published in PubChem BioAssay.
Where “and” joins values, the source holds several entries; their conditions need not be identical. Identical values can stand only once. Results filed as inconclusive are left out. Calls of active or inactive are those of the source.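 Rule for the calls, unless noted: active = compounds whose cell count with miR-34 switched on is under 0.7 times the count with it off; inactive = the rest.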

How the values were obtained:
[1] = tested on: Aerobactin synthetase IucA (Klebsiella pneumoniae); test: IucA aerobactin synthetase inhibitors, biochemical, Tocris library, absorbance (AID 1345561; call rule not given here;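 note: 100% = enzyme without compound and 0% = no enzyme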); details: purified IucA enzyme assay, absorbance (OD) read-out; stronger effect = lower value;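 tested at 8 µM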
[2] = sensitizers of A549 cells to miR-34 induction, primary screen, imaging, A549 dox-inducible miR-34, nuclei and caspase counts (AID 1347080); details: A549 miR-34 inducible, Hoechst nuclei count, 48 h
[3] = inhibitors of Cryptococcus chitosan production, flow cytometry, Cibacron Brilliant Red staining (AID 1347148; call rule not given here;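 note: compound exposure lasted three days at 37 degrees C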); details: Cryptococcus neoformans chitosan, stronger effect = lower value; at 10 µM unless noted
[4] = viability rescue of complex I mutant cybrids, primary screen, cell-based, galactose medium, ATP luminescence (AID 1645843;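 active = z-score of at least 1.8 in each of two replicates, scored against plate mean and spread of sample wells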;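 note: positive z means more ATP and so rescue of galactose-driven cybrid death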); details: complex I mutant cybrid cells, 72 h, stronger effect = higher value
[5] = growth inhibition of DIPG glioma cells, dose response, cell-based, JHH-DIPG-1, MIPE4.0, CellTiter-Glo, qHTS (AID 1347062; cut-off not given, nearly all actives have AC50 up to about 27 µM); details: JHH-DIPG-1 viability, CellTiter-Glo ATP luminescence
[6] = growth inhibition of DIPG glioma cells, dose response, cell-based, SU-DIPG-IV, MIPE4.0, CellTiter-Glo, qHTS (AID 1347063; cut-off not given, nearly all actives have AC50 up to about 30 µM;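 note: compound exposure lasted 48 hours before the viability readout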); details: SU-DIPG-IV viability, CellTiter-Glo ATP luminescence
[7] = SU-DIPG-VI glioma cell viability, MIPE4.0 library, CellTiter-Glo luminescence, qHTS (AID 1347066; cut-off not given, nearly all actives have AC50 up to about 30 µM;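 note: cells exposed to compound for 48 hours before readout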); details: CellTiter-Glo ATP luminescence
[8] = hESC survival regulators, cell-based (AID 493140; call rule not given here;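 note: cells exposed to compounds for four days before counting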); details: human embryonic stem cell survival screen; stronger effect = higher value
[9] = liver-stage malaria parasite growth inhibition, primary screen, cell-based, HepG2, luciferase luminescence, HepG2 viability (AID 624349; in the data active = parasite load remaining mostly below about 12%, no sharp cut-off; inactive = mostly above about 10%;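 note: 100% = mean of DMSO negative control wells on the same plate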); details: P. berghei liver stage in HepG2, luciferase luminescence, concentration not given here; parasite load remaining: stronger effect = lower value; viability: measured here: HepG2 viability without parasites
[10] = survival rescue of mitochondrial mutant cells in low glucose, primary screen, MELAS cybrids, Rieske KO mouse fibroblasts, CellTiter-Glo (AID 1508586;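 active = mean z-score across replicates of 1.96 or higher in either the MELAS or the Rieske mutant cell line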;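 note: z relative to plate mean and SD of compound and empty wells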)
[11] = circadian clock period modulators, cell-based, LOPAC library, luminescence reporter (AID 2774; call rule not given here;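 note: values are relative to mean of DMSO wells on each plate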); details: circadian reporter cells, at 7 µM, actives lie on both sides
[12] = tested on: Hepatitis C virus NS3 helicase; test: HCV NS3 helicase inhibitors, primary screen, biochemical, fluorescence polarization, LOPAC1280 library (AID 687035; in the data active = inhibition above about 37%); details: Purified HCV NS3 helicase, Cy5-dT15 ssDNA binding fluorescence polarization; stronger effect = higher value; concentration not given here
[13] = Cy5 fluorescence quenching or enhancement artefacts, artefact control for HCV NS3 helicase inhibitor project, biochemical, LOPAC1280 (AID 687037; call rule not given here); details: Cy5-DNA-NS3h complex fluorescence interference counterscreen
[14] = tested on: Aerobactin synthetase IucA (Klebsiella pneumoniae, hypervirulent); test: IucA enzyme inhibition, biochemical, LOPAC library, absorbance readout (AID 1346212; call rule not given here;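 note: 100% = no compound wells and 0% = no enzyme wells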); details: IucA enzyme assay, absorbance (OD) readout; stronger effect = lower value;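 tested at 8 µM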
[15] = measured here: relative caspase fold change +Dox/-Dox
[16] = measured here: total cells with miR-34 induction, stronger effect = lower value
[17] = measured here: total cells without miR-34 induction
[18] = stronger effect = lower value, cell number ratio, induced over uninduced

With `CC(C)(c1ccc(OCC2CO2)cc1)c1ccc(OCC2CO2)cc1` (configuration not stated) the remaining activity [1] was 110% (inactive), the fold change ([2]; stronger effect = lower value) was 0.903 (inactive) and 0.927 (inactive) and 0.945 (inactive) and the fold change [2, 15] was 1.23 and 0.827 and 0.981. For the same compound, the cell count [2, 16] was 5020 and 5510 and 8910, the cell count [2, 17] was 5560 and 5950 and 9430 and the fold fluorescence [3] was 8.02 [at 146.9 µM] (inactive). The z-score [4] was -0.925 (inactive).

With `CC(=O)N(C)c1cccc(-c2ccnc3c(C(=O)c4cccs4)cnn23)c1` the remaining activity [1] was 110% (inactive), the outcome [5] was “inactive” and the outcome [6] was “inactive”. The outcome [7] was “inactive”, the fold change ([2]; stronger effect = lower value) was 0.919 (inactive) and the fold change [2, 15] was 1.18. The cell count [2, 16] was 6530, the cell count [2, 17] was 7110 and the z-score [4] was 2.35 (active).

With `CN1C2CCC1CC(OC(c1ccc(F)cc1)c1ccc(F)cc1)C2` (configuration not stated) the remaining activity [1] was 99.4% (inactive), the fold change [2, 18] was 1.03 (inactive) and the fold change [2, 15] was 1.19. For the same compound, the cell count [2, 16] was 7710, the cell count [2, 17] was 7460 and the z-score [4] was -0.46 (inactive).

With `C[C@@]12N[C@@H](Cc3ccccc31)c1ccccc12` the survival [8] was 4.17 (inactive), the parasite load remaining [9] was 76.1% (inactive) and the viability [9] was 94%. For the same compound, the remaining activity [1] was 98.4% (inactive), the fold change ([2]; stronger effect = lower value) was 0.9 (inactive) and 1.01 (inactive) and 0.896 (inactive) and the fold change [2, 15] was 1.15 and 0.684 and 0.656. The cell count [2, 16] was 9800 and 8290 and 9030, the cell count [2, 17] was 10900 and 8240 and 10100 and the z-score ([10]; MELAS cybrid survival, CellTiter-Glo 48 h, stronger effect = higher value) was -0.404 (inactive) and 0.719 (inactive). The z-score ([10]; Rieske KO mouse fibroblast survival, CellTiter-Glo 72 h) was -0.00785 and -0.0901 and the z-score [4] was 0.79 (inactive).

With `Cn1c2c(c3ccccc31)CCNCC2` the remaining activity [1] was 98.4% (inactive), the fold change [2, 18] was 0.896 (inactive) and the fold change [2, 15] was 1.23. For the same compound, the cell count [2, 16] was 8130, the cell count [2, 17] was 9070 and the z-score [4] was -0.23 (inactive).

In the case of `O=C1CN=C(c2cccc(Br)c2)c2oc3ccccc3c2N1`, the remaining activity [1] is reported as 121% (inactive), the fold change [2, 18] is reported as 1.01 (inactive) and the fold change [2, 15] is reported as 1.75. For the same compound, the cell count [2, 16] was 2110, the cell count [2, 17] was 2080 and the z-score [4] was -0.285 (inactive).

For `O=C1C2CCN(CC2)C1(CO)CO`, the remaining activity [1] was 120% (inactive), the fold change ([2]; stronger effect = lower value) was 1.16 (inactive) and 0.936 (inactive) and 0.92 (inactive) and the fold change [2, 15] was 1.5 and 1.74 and 0.604. The cell count [2, 16] was 4350 and 5660 and 9650, the cell count [2, 17] was 3770 and 6050 and 10500 and the fold fluorescence [3] was 9.13 [at 269.9 µM] (inactive). The z-score [4] was -0.76 (inactive).

For `COc1ccc(CNC(=O)/C=C/c2ccc3[nH]cc(CCN(C)C)c3c2)cc1`, the period change [11] was 0.1 h (inactive), the inhibition [12] was -1% (inactive) and the fluorescence ratio (interference) [13] was 1 (inactive). For the same compound, the remaining activity [1] was 97.5% (inactive), the remaining activity [14] was 111% (inactive) and the fold change ([2]; stronger effect = lower value) was 1.08 (inactive) and 0.935 (inactive). For the same compound, the fold change [2, 15] was 1.56 and 0.859, the cell count [2, 16] was 9510 and 8680 and the cell count [2, 17] was 8780 and 9280. For the same compound, the z-score [4] was -0.155 (inactive) and -0.415 (inactive).
